From publication PMC4336329 (PLoS ONE, 2015)
In all, about 310,000 compounds went through this assay and about 14,000 (4.5%) showed an effect of 50% or more. Effects have a minus sign here. Shown is part of a subset that was picked to be rich in strong results.

biological target: human ether-à-go-go-related gene (hERG) potassium channel (human, UniProt Q12809); test: primary screen, population patch clamp on CHO cells stably expressing hERG; higher = less effect of the substance
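Further: peak tail current of the secondary pulse compared with the same well before compound.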

human ether-à-go-go-related gene (hERG) potassium channel, sequence (Q12809 whole entry, looked up): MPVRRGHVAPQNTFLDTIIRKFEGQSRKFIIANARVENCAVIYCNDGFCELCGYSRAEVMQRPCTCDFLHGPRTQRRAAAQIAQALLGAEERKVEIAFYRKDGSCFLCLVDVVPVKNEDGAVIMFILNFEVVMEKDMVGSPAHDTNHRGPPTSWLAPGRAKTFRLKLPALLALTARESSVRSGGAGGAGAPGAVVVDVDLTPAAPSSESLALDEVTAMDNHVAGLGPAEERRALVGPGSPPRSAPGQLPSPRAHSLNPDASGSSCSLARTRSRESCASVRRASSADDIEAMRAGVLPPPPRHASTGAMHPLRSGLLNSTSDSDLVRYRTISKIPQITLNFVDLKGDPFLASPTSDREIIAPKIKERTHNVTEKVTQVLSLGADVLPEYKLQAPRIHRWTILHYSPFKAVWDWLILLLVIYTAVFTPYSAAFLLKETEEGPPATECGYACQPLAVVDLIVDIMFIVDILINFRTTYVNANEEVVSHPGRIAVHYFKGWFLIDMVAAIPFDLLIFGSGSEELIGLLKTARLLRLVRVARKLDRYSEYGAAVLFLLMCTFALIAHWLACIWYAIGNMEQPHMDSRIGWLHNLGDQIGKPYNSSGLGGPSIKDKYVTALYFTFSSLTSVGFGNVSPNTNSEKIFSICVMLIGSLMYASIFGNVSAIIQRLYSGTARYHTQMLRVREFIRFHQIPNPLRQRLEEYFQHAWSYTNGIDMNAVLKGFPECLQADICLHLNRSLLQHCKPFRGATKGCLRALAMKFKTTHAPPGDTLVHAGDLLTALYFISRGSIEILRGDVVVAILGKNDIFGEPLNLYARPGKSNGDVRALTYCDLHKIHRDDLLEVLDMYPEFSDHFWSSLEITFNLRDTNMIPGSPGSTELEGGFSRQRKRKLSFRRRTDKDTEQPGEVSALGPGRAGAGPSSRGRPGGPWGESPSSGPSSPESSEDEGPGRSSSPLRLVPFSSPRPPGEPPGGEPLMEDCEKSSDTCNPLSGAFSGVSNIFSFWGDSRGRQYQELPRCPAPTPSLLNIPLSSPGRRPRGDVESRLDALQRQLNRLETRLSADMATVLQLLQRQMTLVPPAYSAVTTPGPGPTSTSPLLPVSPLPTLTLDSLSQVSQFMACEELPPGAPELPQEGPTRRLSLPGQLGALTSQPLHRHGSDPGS

SMILES | hERG current change (%, negative = inhibition) at 10uM [%]
C/C=C/Cn1c(N2CCCCCC2)nc2c1c(=O)[nH]c(=O)n2C | -5.14
COC(=O)N/N=C/c1cn(CCOc2ccc(OC)cc2)c2ccccc12 | 16.8
CCSC1=N/C(=C\C=C2/Oc3ccccc3N2CC)C(=O)S1 | -3.2
CC(=O)Nc1ccc(CN2CCc3c([nH]c4ccccc34)C2c2ccccn2)cc1 (centres unmarked) | -38.5
C=CCn1c(O)c(C(C)=NC2CCN(Cc3ccccc3)CC2)c(=O)[nH]c1=O | -55.7
CCOC(=O)c1cc2c(=O)n3ccccc3nc2n(Cc2ccco2)c1=NC(=O)c1ccc(OC)cc1 | -54.3
Cc1ccc(CCNC(=O)CNS(=O)(=O)c2ccc3nc(C)sc3c2)cc1 | 2.53
Cc1cccc(-c2nc(CNC(=O)c3ccco3)cs2)c1 | -57.9
O=C(Nc1cccc([N+](=O)[O-])c1)C12CC3CC(C1)CC(n1cnc([N+](=O)[O-])n1)(C3)C2 | -67.8
C[C@H]1CCC(=O)N([C@H](CSc2ccc(Br)cc2)Cc2ccccc2)CC1 | 7.31
CCN(CC(=O)Nc1ccc(OC)cc1)C(=O)CSCC(=O)Nc1ccc(C)cc1 | -23.5
CCN1CCN(c2ccc(S(=O)(=O)N3CCOCC3)cc2NC(=O)/C=C/c2ccc([N+](=O)[O-])cc2)CC1 | -71.8
COc1cccc(CNC(=O)CCC2CCCN(C/C=C/c3ccccc3OC)C2)c1 (centres unmarked) | -68.5
COc1cccc(NC(=S)N(CCN(C)C)Cc2cccs2)c1 | -10.5
Cc1cc(C(=O)N/N=C/c2cc([N+](=O)[O-])ccc2O)c2ccccc2n1 | 6.35
O=C(NCc1cc([N+](=O)[O-])ccc1O)c1cccc(NS(=O)(=O)c2ccccc2)c1 | 18.3
CN(C)CCCN(C(=O)COc1ccccc1)c1nc2ccc(Cl)cc2s1.Cl | -67.1
CC1CCC(C(C)C)C(OC(=O)COC(=O)c2ccc(=O)[nH]c2)C1 (centres unmarked) | -8.28
CCOC(=O)c1cccc(P(=O)(C(C)(C)C)C(C)(C)C)c1 | 17.1
O=C1/C(=C/c2ccccc2Cl)N2CCC1CC2 | -14.1
O=C(Cc1ccc(S(=O)(=O)N2CCOCC2)s1)NCCC(c1ccccc1)c1ccccc1 | -54.8
Cc1onc(-c2ccccc2Cl)c1C(=O)O/N=C(\N)c1ccc([N+](=O)[O-])o1 | -43.6
O=C1C(Cl)=C(Nc2ccccc2O)C(=O)N1c1ccccc1 | 0.891

SMILES | hERG current change (%, negative = inhibition) at 10uM [%]
OCCC1CN(Cc2nc3c(s2)CCCC3)CCN1CCc1ccccc1 (centres unmarked) | -61.4
Cc1ccc(C(C(=O)NC2CCCCC2)N(Cc2ccco2)C(=O)C2COc3ccccc3O2)o1 (centres unmarked) | -6.27
Cc1ccc(OCC(O)CN2CCN(CC(O)COC(C)C)CC2)c(C(C)(C)C)c1 (centres unmarked) | -65.2
O=C(c1ccco1)N1CCN(c2c([N+](=O)[O-])nn(-c3ccc(Cl)cc3)[n+]2[O-])CC1 | -57.2
CCN(CC(=O)NCc1ccc(Cl)cc1)C(=O)/C=C/c1cc(OC)c(OC)c(OC)c1 | 3.83
O=c1[nH]c(CN2CCN(S(=O)(=O)c3ccccc3C(F)(F)F)CC2)nc2sc3c(c12)CCCC3 | 10.9
CN(C)c1ccc(/C=C(\C#N)c2ccccn2)cc1 | -6.97
COc1ccccc1C(=O)N1CCN(Cc2c[nH]c3ccccc23)CC1.O=C(O)C(=O)O | -19.7
COCCCn1c(SCC(N)=O)nnc1-c1ccccc1 | -0.75
NS(=O)(=O)c1ccc(NC(=O)/C=C/c2ccccc2Cl)cc1 | 9.54
CCOc1ccc(NC(=O)CN(C)C(=O)c2ccc(N3CCCCC3)c([N+](=O)[O-])c2)cc1OCC | -57.6
Cc1ccccc1C(=O)OC1CCN(C)CC1.Cl | 6.06
N#Cc1cccc(Nc2c3c(nc4ccccc24)CCCC3)c1 | -74.8
Cc1ccc(C[n+]2cc(-c3ccc(Cl)cc3)n3c2CCC3)cc1.[Cl-] | -51.3
CCNc1ccc(S(=O)(=O)N(C)C)cc1NCC(=O)Nc1ccc(F)c(Cl)c1 | -4.33
Cc1onc(-c2ccccc2)c1C(=O)Nc1ccc(S(=O)(=O)N2CCOCC2)cc1 | -29.6
COc1ccc(/C(O)=C2\C(=O)C(=O)N(CCN(C)C)C2c2cc(OC)c(OC)c(OC)c2)c(C)c1 (centres unmarked) | 3.79
CN1CC(C(=O)c2ccc(F)cc2)C(c2ccc(F)cc2)C1 (centres unmarked) | -30.2
COc1ccc(NC(=O)Cn2cc(C#N)c3ccccc32)cc1 | 15.3
O=C(COC(=O)CSc1ccc(F)cc1)NNC(=O)c1ccc([N+](=O)[O-])cc1 | -30.2
COc1cc(OC)cc(Oc2ccc(S(=O)(=O)N3CCCCC3)cc2[N+](=O)[O-])c1 | 1.5
CC(=O)Nc1ccc(NC(=O)Cn2c(CC(=O)N3CCCC3)nc3ccccc32)cc1 | 9
CCOC(=O)c1c(C)oc2ccc(OC(=O)N3CCOCC3)cc12 | -16.1

SMILES | hERG current change (%, negative = inhibition) at 10uM [%]
COc1ccc(CCNC(=O)C(=O)NCCCN2CCOCC2)cc1 | 7.99
O=C(NCCc1ccccc1)c1ccc(-n2cnnn2)cc1 | -4.78
Cc1cccc(N2CCN(CC(=O)Nc3nccs3)CC2)c1C | -45.3
O=C1CCCCC1Oc1ccc2ccc(=O)oc2c1 (centres unmarked) | 19.6
CC(C)c1csc(CN2CCN(Cc3ccc(F)cc3)C(CCO)C2)n1 (centres unmarked) | -35.3
Cc1ccc(C)n1-c1cccc(S(=O)(=O)N2CCOCC2)c1 | 7.55
COc1ccc(NC(=O)CN(C)S(=O)(=O)c2cccc3nsnc23)cc1 | -21.9
O=C(OCc1cccc([N+](=O)[O-])c1)c1ccc[nH]c1=O | 17.2
CCOC(=O)CNC(=O)CSc1nnc(-c2ccncc2)n1-c1ccc(Cl)cc1 | -8.18
N#Cc1ccc2c(c1)nnn2-c1ccccc1 | 1.85
Cc1noc(C)c1CSCC(=O)N1CCN(c2ccc([N+](=O)[O-])cc2)CC1 | -76.8
CCN(CC)CCCNc1nc2cc(OC)c(OC)cc2c2nc(-c3cccnc3)nn12 | -2.29
Cc1nn(C)cc1/C=N/NC(=O)Cn1nccc1C | -1.28
CCN(CC)S(=O)(=O)c1ccc(C)c(NC(=O)CNc2cccc(S(=O)(=O)N3CCOCC3)c2)c1 | -17.7
O=C(Nc1ccnn1C1CCN(C2CCOCC2)CC1)c1cccc(F)c1 | -1.9
O=C(CN1CCc2ccccc2C1)Nc1ccc(Br)cc1 | -34.2
COc1cccc(CNC(=O)CCC2CCCN(C(=O)c3cc(C)on3)C2)c1 (centres unmarked) | 5.3
Cc1cc(NC(=O)c2cc(-c3ccc(Br)cc3)on2)no1 | 17.6
COc1ccc(Nc2nc(N)c(C(=O)c3ccc(F)cc3)s2)cc1 | 25.9
O=C(CN1CCN(Cc2ccccc2)CC1)N/N=C\C=C/c1ccco1 | -26.9
CCOc1ccc(N2CC(C(=O)OCC(=O)c3ccc(OC)cc3)CC2=O)cc1 (centres unmarked) | -56
CC1(OC(=O)C2CCCC2)C(=O)C=C2C=C(c3ccsc3)N(Cc3ccco3)C=C2C1=O (centres unmarked) | -23.2
COc1cc(CNC(C)C23CC4CC(CC(C4)C2)C3)ccc1OCC(=O)NC(C)(C)C.Cl (centres unmarked) | -4.99

SMILES | hERG current change (%, negative = inhibition) at 10uM [%]
CCOc1cc(CN2CCN(Cc3ccc(C)o3)C(CCO)C2)ccc1OC (centres unmarked) | -3.33
O=C(CN1CCN(C(=O)c2ccccc2F)CC1)Nc1ccc(Br)cc1 | -64.6
O=C(Cc1ccccc1)NNc1c2ccccc2nc2ccccc12 | 12.3
CCCCSc1nnc(-c2ccc(C)cc2)n1C | -33.7
CCN(CC)CCCNc1nc2cc(OC)c(OC)cc2c2nc(-c3ccccc3)nn12 | -7.77
COc1ccccc1NC(=O)CSc1nnc(Cn2c(=O)sc3ccccc32)n1C | -44
O=C(/C(C=Nc1ccc(F)cc1)=C(/O)c1ccco1)C(F)(F)F | -26.7
CCN(CC)CCNC(=O)Cn1nc(-c2ccccc2)c2ccccc2c1=O | -31
CN1CCN(C(=O)CCCOc2cc(=O)n(C)c3ccccc23)CC1 | 0.874
COCCC(=O)N1CCC(Oc2ccc(C(=O)NCc3ccon3)cc2)CC1 | 3.38
CN1CCN(NC(=O)c2ccc(S(=O)(=O)N3CC4(C)CC3CC(C)(C)C4)cc2)CC1.Cl (centres unmarked) | -2.07
O=C(CCc1nnc2ccc(NCc3ccccc3Cl)nn12)NC1CCCCC1 | -7.98
O=C(NCCC1=CCCCC1)c1cccc2c1C(=O)N(C1CCCCC1)C2 | 9.87
CCCCS(=O)CC(COc1ccc(Cl)cc1)OC(=O)c1ccccc1 (centres unmarked) | -56.3
O=C(C[n+]1cc(-c2ccc(Cl)c(Cl)c2)n2c1CCC2)c1cccs1.[Br-] | -3.09
CC(=O)Nc1ccc(-c2csc(NNC(=O)c3ccccc3)n2)cc1 | 24.7
CC(C)c1ccc(OCC(=O)Nc2ccccc2C(=O)N2CCOCC2)cc1 | -18.9
CN(C)S(=O)(=O)c1ccc(NC(=O)CCNC(=O)c2ccc([N+](=O)[O-])cc2)cc1 | -12.7
Cc1ccc(CC(=O)N2CCN(Cc3ccccc3)CC2)cc1 | 4.07
O=C(NCc1ccncc1)C(=O)C1C(=O)Nc2ccccc21 (centres unmarked) | 11.6
